From PubChem
Dicer inh – inhibitors of human Dicer processing of pre-microRNA; cat-ELCCA pre-miR-21 Dicer processing, chemiluminescence; hits give high values; z-score at 25 µM; hit rate 6% among 47,000; in the data active = z-score above about 3, passing the limit was not always enough;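 note: plate controls were vehicle for no effect and no enzyme for full effect; higher signal means more uncleaved substrate so more Dicer inhibition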
Active calls of the source: *. The full list was thinned out, with hits kept by preference.

Screening Cc1cc2nc(NC3=NCN(Cc4cccnc4)CN3)nc(C)c2cc1C returned Dicer inh 1.5.
COc1cc(-c2cc(O)c3c(C)oc(C)c3c(=O)c2)ccc1O was read as Dicer inh 1.5.
O=C(NCc1ccccc1)N/N=C/c1cccs1 was read as Dicer inh 1.4.
O=C(O)CC(CC(=O)O)c1ccc(Cl)cc1 was read as Dicer inh 1.3.
`Cc1ccc(/C(O)=C2/C(=O)C(=O)N(CC(C)O)C2c2ccccn2)cc1` (centres undefined) gave Dicer inh -0.57.
`CCOc1ccc(NC(=O)/C=N/O)cc1` gave Dicer inh 2.1.
For COC(=O)c1cc2c(N)c(C(=O)c3cccc(C(F)(F)F)c3)sc2nc1C(OC)OC the results were Dicer inh -0.51.
`COc1ccc(NC(=O)Nc2c(SC)nsc2SC)cc1` gave Dicer inh 4*.
Screening CC(C)c1nnc(NC(=O)CCCC(=O)O)s1 returned Dicer inh -1.
For C=CCn1c(-c2cccs2)nc2ccccc21 the results were Dicer inh 125.
For CCOC(=O)c1sc2nc(C)cc(C)c2c1NC(=O)Nc1cccc(Cl)c1 the results were Dicer inh 0.39.
Screening COc1ccc(C(Nc2ccccn2)c2ccc3ccc(C)nc3c2O)cc1 (centres undefined) returned Dicer inh -1.7.
For COc1ccc(-c2nc3cc(N)ccc3o2)cc1Br the results were Dicer inh 3.2*.
Screening Cc1ccc(CSC2=NCCCN2)cc1 returned Dicer inh 1.1.
Screening CC1=NN(c2ccccc2)C(=O)/C1=C1/SC(C(=O)c2ccccc2)=NN1c1ccc(Cl)cc1 returned Dicer inh -1.2.
For COc1ccc(-c2nnc3c4ccccc4c(C)nn23)cc1S(=O)(=O)N1CCCC1 the results were Dicer inh 5.5*.
`O=C(N/N=C/c1c(Cl)cccc1Cl)N/N=C/c1c(Cl)cccc1Cl` gave Dicer inh 0.38.
`Cc1ccc2ccc(C(Nc3ccccn3)c3cccc(Br)c3)c(O)c2n1` (centres undefined) gave Dicer inh -0.92.
For CS(=O)(=O)CS(=O)(=O)Oc1ccc(Br)cc1 the results were Dicer inh -0.62.
Screening CCc1ccc(C(=O)CC2(O)C(=O)Nc3c(C)cccc32)cc1 (centres undefined) returned Dicer inh 0.33.
Nc1ncnc2sc3c(c12)CCCCC3 was read as Dicer inh 1.7.
CCOC(=O)C(NC(=O)c1ccccc1Cl)(Nc1ccc(C)cn1)C(F)(F)F (centres undefined) was read as Dicer inh 3*.
Screening CN1c2ccccc2C(C)(C)C12C=Cc1cc(O)ccc1O2 (centres undefined) returned Dicer inh 15*.
For O=C1/C(=C/c2ccccc2Cl)CS/C1=C/c1ccccc1Cl the results were Dicer inh 0.11.
`CC(=O)C(Sc1nnnn1-c1ccccc1)C(C)=O` gave Dicer inh -0.44.
CSC1=C(C#N)C(=O)NC(c2cccs2)S1 (centres undefined) was read as Dicer inh 0.19.
For COc1cccc(-c2cnc(NCc3cc(Br)ccc3F)n2C)c1 the results were Dicer inh 53.
Screening NS(=O)(=O)c1cccc(NC(=O)Nc2cccs2)c1 returned Dicer inh -4.
For Cc1ccc(C2CC(C(F)(F)F)n3ncc(C(=O)NCC4CCCO4)c3N2)cc1 (centres undefined) the results were Dicer inh 0.63.
C/C(=N\Oc1nc(-c2ccccc2)ns1)c1cccs1 was read as Dicer inh 0.71.
COc1ccc(C2c3c(n(C)c(=O)n(C)c3=O)N=C3c4ccccc4C(=O)C32)cc1OC (centres undefined) was read as Dicer inh -0.39.
N#C/C(=N\OC(=O)c1ccc(C(F)(F)F)cc1)S(=O)(=O)c1cccs1 was read as Dicer inh 5.5*.
For CC(CC(=O)Nc1ccc(Cl)cc1)S(=O)(=O)c1ccc(Cl)cc1 (centres undefined) the results were Dicer inh -0.75.
CCc1n(CC)c2ccccc2[n+]1CC(O)COc1ccc(F)cc1 (centres undefined) was read as Dicer inh 5*.
For Cc1cc2n(n1)C(c1ccc(O)c(O)c1)Nc1c(C)cccc1-2 (centres undefined) the results were Dicer inh -0.93.
Screening Cc1ccc(NS(=O)(=O)c2ccc(S(N)(=O)=O)cc2)cc1 returned Dicer inh -1.7.
CC1CC(N(C(=O)c2cccs2)c2ccccc2)c2ccccc2N1C(=O)c1ccco1 (centres undefined) was read as Dicer inh -0.43.
Screening CCC(C)NC(=O)CN1C(=O)NC2NC(=O)NC21 (centres undefined) returned Dicer inh 4.5*.
Screening Cc1[nH]c2ccccc2c1C1(O)C(=O)N(Cc2ccc(Cl)cc2)c2ccccc21 (centres undefined) returned Dicer inh 1.5.
`Cc1ccc2c(c1)NC(c1ccccc1)C1=C(CC(C)(C)CC1=O)N2` (centres undefined) gave Dicer inh -1.4.
Screening O=C(CSc1nc2ccccc2nc1N1CCCC1)Nc1ccc(Cl)cc1 returned Dicer inh 2.5.
`COc1ccc(Cl)cc1NC(=O)Nc1nnc(C2CC2)s1` gave Dicer inh -0.31.
For O=C(NCc1ccc2c(c1)OCO2)NC1CCCCC1 the results were Dicer inh 2.8.
Screening CCCCNC(=O)N(C)C1CC2C=CC1C2 (centres undefined) returned Dicer inh 1.2.
Cc1c(NC(=O)OCc2ccccc2)c(=O)n(-c2ccccc2)n1C was read as Dicer inh -0.02.
For NC1=Nc2cccc3cccc(c23)N1 the results were Dicer inh 26*.
Cc1cc(F)ccc1S(=O)(=O)Nc1ccc2oc(=O)sc2c1 was read as Dicer inh 7.8*.
Screening CCC(C)Sc1sc(C(=O)O)c(-c2ccc(Cl)cc2)c1C#N (centres undefined) returned Dicer inh 0.13.
Screening CCc1ccc(CNc2nc3ccccc3n2CCN(CC)CC)cc1 returned Dicer inh 3.3*.
Screening Cc1nc(SCC(=O)c2ccccc2)c(C#N)c(C)c1C returned Dicer inh 4.4*.
For CC(=O)n1nc(C)c(Sc2nnnn2-c2ccccc2)c1C the results were Dicer inh -1.2.
For C/C(=N\N=C1/NC(=O)C(CC(=O)O)S1)c1ccc(CC(C)C)cc1 (centres undefined) the results were Dicer inh -0.14.
For CCOC(=O)C(NC(=O)Nc1ccccc1)(Nc1cccc(C)c1)C(F)(F)F (centres undefined) the results were Dicer inh -1.3.
For CC12CN3CC(C)(CN(C1)C3c1ccccc1O)C2=O (centres undefined) the results were Dicer inh 0.18.
Cc1ccc(S(=O)(=O)N(C(=O)c2cccnc2)c2ccc3oc(=O)sc3c2)c(C)c1 was read as Dicer inh 8.4*.
`CCOC(=O)/C(C#N)=C1\NC=CC=C1OC(C)=O` gave Dicer inh 0.58.
`Cc1nc2nc(C(F)(F)F)[nH]n2c(=O)c1Cc1ccc(C(C)C)cc1` gave Dicer inh -0.64.
`S=C(N/N=C/C=C/c1ccccc1)NC1CC2CC1C1C=CCC21` (centres undefined) gave Dicer inh 0.15.
